# Reference: PubChem BioAssay (EPA / NIEHS)
# Records with an inconclusive call do not appear. Calls of active or inactive are those of the source. How the source made its calls, unless noted: active means hit-call score of the fitted dose curve at least 0.9, where 1 is the maximum; inactive means score below 0.9.
# Tests used:
# [1] = CCTE_Mundy_HCI_Cortical_Synap_Neur_Matur_NeuriteLength: CCTE's Synaptogenesis and Neurite Maturation Assay in rat cortical cells for Neurite Length, Mundy Lab (AID 2284214)
# Outline: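 Cultures of rat primary cortical cells received chemical at DIV 7 and were fixed at DIV 12, after glial arrest with AraC at DIV 5. Neurite length was measured by automated imaging of MAP2 immunofluorescence.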
# [2] = CCTE_Mundy_HCI_Cortical_Synap_Neur_Matur_NeuriteSpotCountPerNeuron: CCTE's Synaptogenesis and Neurite Maturation Assay in rat cortical cells for Neurite Spot Count per Neuron Count, Mundy Lab (AID 2284215)
# Outline: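 Developing rat cortical neurons, with glia suppressed by AraC, are exposed to chemicals from DIV 7 to DIV 12. Automated fluorescence imaging of MAP2-labelled neurites and synaptophysin puncta yields a count per neuron, normalised against DMSO wells.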
# [3] = CCTE_Mundy_HCI_Cortical_Synap_Neur_Matur_SynapseCount: CCTE's Synaptogenesis and Neurite Maturation Assay in rat cortical cells for Synapse Count, Mundy Lab (AID 2284218)
# Outline: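 Cells were plated, allowed 2 hr to attach, treated with AraC at DIV 5, then exposed to chemicals from DIV 7 until DIV 12. After fixation and MAP2/synaptophysin immunolabelling, synapses per neuron were quantified by automated imaging against DMSO.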
# [4] = CCTE_Mundy_HCI_Cortical_Synap_Neur_Matur_NeuriteCount: CCTE's Synaptogenesis and Neurite Maturation Assay in rat cortical cells for Neurite Count, Mundy Lab (AID 2284222);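 further: exposure from day 7 to day 12 in vitro with readout at day 12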
# Outline: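 Primary rat cortical cells were plated, treated with AraC at DIV 5, then exposed to chemicals from DIV 7 through DIV 12. After fixation and immunostaining for MAP2 and synaptophysin, imaging quantified neurites, with DMSO as the negative control.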
# [5] = CCTE_Mundy_HCI_Cortical_Synap_Neur_Matur_CellBodySpotCount: CCTE's Synaptogenesis and Neurite Maturation Assay in rat cortical cells for Cell Body Spot Count, Mundy Lab (AID 2284223)
# Outline: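 Chemicals were applied to AraC-treated rat primary cortical cells at DIV 7 and measured at DIV 12. Fixed cells were labelled for MAP2, synaptophysin and nuclei, and high-content imaging gave cell body synaptophysin spot counts per neuron relative to DMSO.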
# [6] = CCTE_Mundy_HCI_hNP1_Pro_ResponderAvgInten: CCTE's Proliferation Assay in human neuroprogenitor cells, Mundy Lab (AID 2284224; active means hit-call score of the fitted dose curve at least 0.9, where 1 is the maximum;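 further: human neural progenitor cells hNP1 derived from WA09 embryonic stem cells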)
# Outline: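 Proliferation was scored as BrdU labelling intensity in human neural progenitors derived from WA09 embryonic cells, measured 26.25 hours after chemical dosing. Activity was fitted relative to DMSO.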
# [7] = UKN2_HCS_IMR90_cell_viability: Viability Assessment in the University of Konstanz (UKN) Leist Lab Neural Crest Cell Migration Assay in human induced IMR90 Pluripotent Stem Cells (UKN2) (AID 2284233);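 further: cells exposed to compound for 24 h after a 24 h migration phase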
# Outline: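 After calcein-AM/Hoechst staining, viability is quantified by high-content fluorescence imaging, relative to DMSO, in iPSC (IMR90)-derived neural crest cells. Exposure lasts 24 h, starting after a 24 h migration period on PLO/laminin/fibronectin coating.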
# [8] = CCTE_Mundy_HCI_Cortical_NOG_NeuronCount: CCTE's Neurite Outgrowth Assay in rat cortical cells for Neuron Count, Mundy Lab (AID 2284236; active means hit-call score of the fitted dose curve at least 0.9, where 1 is the maximum;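 further: neurons counted by imaging betaIII-tubulin and Hoechst stained cortical cells; cells exposed to compound for about 48 hours before fixation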)
# Outline: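 Read-out: neuron number by high-content imaging of betaIII-tubulin (Alexa Fluor-488) and Hoechst-labelled rat primary cortical cells.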
# [9] = CCTE_Mundy_HCI_Cortical_NOG_BPCount: CCTE's Neurite Outgrowth Assay in rat cortical cells for Branch Point Count, Mundy Lab (AID 2284237)
# Outline: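 Measured 50.33 h after dosing, this morphology endpoint uses rat primary cortical cultures labelled for betaIII-tubulin. Branch points are quantified by high-content imaging, with DMSO as negative control and baseline.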
# [10] = CCTE_Mundy_HCI_hNP1_Casp3_7: CCTE's Caspase-Glo 3/7 Assay in human neuroprogenitor cells for Apoptosis, Mundy Lab (AID 2284240)
# Outline: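 Apoptosis is scored by activated caspase-3/7 luminescence in WA09-derived neural progenitor cells, measured 26.5 h after chemical dosing. Values represent gain of signal relative to DMSO vehicle.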
# [11] = CCTE_Mundy_HCI_Cortical_Synap_Neur_Matur_NeuronCount: CCTE's Synaptogenesis and Neurite Maturation Assay in rat cortical cells for Neuron Count, Mundy Lab (AID 2284242; active means hit-call score of the fitted dose curve at least 0.9, where 1 is the maximum;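 further: neuron number from Hoechst nuclei and MAP2 staining by high-content imaging; hits reduce neuron count versus DMSO baseline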)
# Outline: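 Cortical cells from rat are plated, treated with AraC at DIV 5, and exposed to test chemicals with a media change at DIV 7. At DIV 12 they are fixed and immunostained (MAP2, synaptophysin), and imaged neuron counts are compared against DMSO controls.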
# [12] = IUF_NPC2c_oligodendrocyte_migration_120hr: Leibniz Research Institute for Environmental Medicine (IUF) 120-hour Neural Progenitor Cell Migration Assay for Oligodendrocyte Migration (NPC2c) (AID 2284297);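 further: O4-positive oligodendrocyte migration distance divided by radial glia migration distance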
# Outline: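 Using fetal brain neural progenitor spheres differentiating in N2 medium at 37C, compounds were present for 120 h. Oligodendrocyte migration distance, normalized to radial glia migration, was measured from imaged O4 staining.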
# [13] = IUF_NPC2a_radial_glia_migration_120hr: Leibniz Research Institute for Environmental Medicine (IUF) 120-hour Neural Progenitor Cell Migration Assay for Radial Glia Migration (NPC2a) (AID 2284298)
# Outline: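 Exposure of 0.3 mm primary hNPC spheres runs day 0 to 120 h with a half-volume medium change at day 3. Fixed cells get Hoechst staining; high-content analysis of nuclear positions yields radial glia migration distance per well, compared against DMSO controls.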
# [14] = IUF_NPC2a_radial_glia_migration_72hr: Leibniz Research Institute for Environmental Medicine (IUF) 72-hour Neural Progenitor Cell Migration Assay for Radial Glia Migration (NPC2a) (AID 2284299)
# Outline: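 Single 0.3 mm neurospheres were plated per well in N2 differentiation medium and exposed from the start of differentiation. After 72 hours, brightfield images were taken and radial glia migration from the sphere core edge was measured manually in four directions, averaged per well.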
# [15] = IUF_NPC2b_neuronal_migration_120hr: Leibniz Research Institute for Environmental Medicine (IUF) 120-hour Neural Progenitor Cell Migration Assay for Neuron Migration (NPC2b) (AID 2284300)
# Outline: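 Fetal human NPC spheres migrate on PDL/laminin during 120 h compound treatment; neuronal migration distance, glia-normalized, scored versus DMSO control.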
# [16] = IUF_NPC3_neuronal_differentiation_120hr: Leibniz Research Institute for Environmental Medicine (IUF) 120-hour Neuronal Differentiation Assay (NPC3) (AID 2284301)
# Outline: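 Value is percent TUBB3-positive neurons among Hoechst-stained nuclei in the migration area, scored by trained CNN after 120 h differentiation. Primary hNPC spheres on poly-D-lysine/laminin, N2 medium, continuous dosing from day 0, half-refeed day 3; DMSO reference.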
# [17] = IUF_NPC4_neurite_length_120hr: Leibniz Research Institute for Environmental Medicine (IUF) 120-hour Neuronal Morphology Assay for Neurite Length (NPC4) (AID 2284302)
# Outline: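 Neurite length, the mean in um across TUBB3-stained neurons, is derived by skeletonization of high-content images after 120 h differentiation. Compound exposure, 7 concentrations plus solvent control, ran from plating of hNPC spheres on poly-D-lysine/laminin, with medium half-replaced on day 3.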
# [18] = IUF_NPC4_neurite_area_120hr: Leibniz Research Institute for Environmental Medicine (IUF) 120-hour Neuronal Morphology Assay for Neurite Area (NPC4) (AID 2284305; active means hit-call score of the fitted dose curve at least 0.9, where 1 is the maximum)
# Outline: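 Neurite area (pixels, nuclei excluded) of TUBB3-positive neurons from hNPC spheres differentiating 5 days under continuous exposure at 37 C, 5% CO2. High-content imaging; loss of signal versus DMSO control across 7 concentrations.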
# [19] = IUF_NPC2-5_cytotoxicity_72hr: Cytotoxicity Assessment at 72 hours in the Leibniz Research Institute for Environmental Medicine (IUF) Neural Progenitor Cell Migration and Differentiation Assay for Cytotoxicity (NPC2-5) (AID 2284306; active means hit-call score of the fitted dose curve at least 0.9, where 1 is the maximum;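 further: LDH release into supernatant measured by resorufin fluorescence marking membrane damage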)
# Outline: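 Membrane-integrity cytotoxicity at 72 h, read as LDH-driven resorufin fluorescence in supernatant. hNPC spheres from fetal cortex differentiate on coated plates in N2 medium, 37C, 5% CO2; seven serial compound concentrations plus solvent control (DMSO ≤0.1%).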
# [20] = IUF_NPC2-5_cytotoxicity_120hr: Cytotoxicity Assessment at 120 hours in the Leibniz Research Institute for Environmental Medicine (IUF) Neural Progenitor Cell Migration and Differentiation Assay (NPC2-5) (AID 2284307; active means hit-call score of the fitted dose curve at least 0.9, where 1 is the maximum)
# Outline: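 Membrane-integrity loss is quantified by LDH in supernatant after five days of exposure of migrating, differentiating human fetal NPC spheres; seven serially diluted concentrations are tested with DMSO kept at or below 0.1%.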
# [21] = IUF_NPC2-5_cell_number_120hr: Cell Number Assessment at 120 hours in the Leibniz Research Institute for Environmental Medicine (IUF) Neural Progenitor Cell Migration and Differentiation Assay (NPC2-5) (AID 2284308);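 further: count of Hoechst-stained nuclei in migration zone around plated human neural progenitor spheres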
# Outline: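 Seven-point serial dilutions plus solvent control were applied to plated 0.3 mm hNPC spheres at differentiation start, with medium half-replaced at day 3. Nuclei positive for Hoechst in the migration zone were enumerated at 120 h.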
# [22] = IUF_NPC2-5_viability_120hr: Viability Assessment at 120 hours in the Leibniz Research Institute for Environmental Medicine (IUF) Neural Progenitor Cell Migration and Differentiation Assay (NPC2-5) (AID 2284312)
# Outline: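 Alamar blue resorufin fluorescence read after 5 days of differentiation, with compound present from day 0 and replenished at day 3. Primary hNPC spheres on laminin-coated plates, 37C; seven concentrations plus solvent control, fitted against DMSO.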
# [23] = CCTE_Mundy_HCI_iCellGluta_NOG_NeuriteLength: CCTE's Neurite Outgrowth Assay in iCellGluta cells for Neurite Length, Mundy Lab (AID 2284318; active means hit-call score of the fitted dose curve at least 0.9, where 1 is the maximum)
# Outline: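 Automated high-content imaging of betaIII-tubulin (Alexa Fluor-488) and Hoechst-stained cells gave neurite length, normalized to the DMSO baseline.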
# [24] = IUF_NPC1_cytotoxicity_72hr: Cytotoxicity Assessment at 72 hours in the Leibniz Research Institute for Environmental Medicine (IUF) Neural Progenitor Cell Proliferation Assay (NPC1) (AID 2284332; active means hit-call score of the fitted dose curve at least 0.9, where 1 is the maximum;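 further: rising LDH signal means more cytotoxicity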)
# Outline: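 Membrane-integrity loss is scored from LDH released into the medium, detected as resorufin fluorescence, with activity fitted upward relative to baseline. Test material stays on human fetal-derived progenitor spheres for 72 h.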
# [25] = CCTE_Mundy_HCI_iCellGluta_NOG_NeuronCount: CCTE's Neurite Outgrowth Assay in iCellGluta cells for Neuron Count, Mundy Lab (AID 2284340; active means hit-call score of the fitted dose curve at least 0.9, where 1 is the maximum;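 further: cells fixed about 48 h after compound addition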)
# Outline: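 Neuron count read by automated high-content imaging of Hoechst 33342 and betaIII-tubulin/Alexa Fluor-488 labelling in human iPSC glutamatergic neurons. Activity fitted relative to DMSO.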
# [26] = CCTE_Mundy_HCI_iCellGluta_NOG_NeuriteCount: CCTE's Neurite Outgrowth Assay in iCellGluta cells for Neurite Count, Mundy Lab (AID 2284342; active means hit-call score of the fitted dose curve at least 0.9, where 1 is the maximum;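 further: chemical exposure about 48 hours starting 2 hours after plating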)
smiles,measurement,setting,value
CCOP(=O)(OCC)OC(Cl)C(Cl)(Cl)Cl (stereo unspecified),outcome,[1],inactive
same,outcome,[2],inactive
same,outcome,[3],inactive
same,outcome,[4],inactive
same,outcome,[5],inactive
same,outcome,[6],inactive
same,outcome,[7],inactive
same,outcome,[8],inactive
same,outcome,[9],inactive
same,outcome,[10],inactive
same,AC50,[11],9.85 µM (active)
same,outcome,[12],inactive
same,outcome,[13],inactive
same,outcome,[14],inactive
same,outcome,[15],inactive
same,outcome,[16],inactive
same,outcome,[17],inactive
same,outcome,[18],inactive
same,outcome,[19],inactive
same,outcome,[20],inactive
same,AC50,[21],36 µM (active)
same,outcome,[22],inactive
same,outcome,[23],inactive
same,outcome,[24],inactive
same,outcome,[25],inactive
same,outcome,[26],inactive
